Screening results: PubChem BioAssay, several laboratories
GLD-1 RNA inh – GLD-1/TGE RNA complex disruptors, primary screen, biochemical, fluorescence polarization; inhibition, % at 5.96 µM; purified GLD-1 + fluorescein TGE RNA; Female germline-specific tumor suppressor gld-1 (Caenorhabditis elegans), Q17339; 320,000 compounds, 0.44% hits;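 active = percent inhibition above a per-plate cutoff, the plate mean of test compounds plus 3 SD, cut at about 30% in these data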;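 note: 0% = DMSO wells with GLD-1 and probe and 100% = wells lacking GLD-1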
Target sequence (Q17339 whole entry, looked up): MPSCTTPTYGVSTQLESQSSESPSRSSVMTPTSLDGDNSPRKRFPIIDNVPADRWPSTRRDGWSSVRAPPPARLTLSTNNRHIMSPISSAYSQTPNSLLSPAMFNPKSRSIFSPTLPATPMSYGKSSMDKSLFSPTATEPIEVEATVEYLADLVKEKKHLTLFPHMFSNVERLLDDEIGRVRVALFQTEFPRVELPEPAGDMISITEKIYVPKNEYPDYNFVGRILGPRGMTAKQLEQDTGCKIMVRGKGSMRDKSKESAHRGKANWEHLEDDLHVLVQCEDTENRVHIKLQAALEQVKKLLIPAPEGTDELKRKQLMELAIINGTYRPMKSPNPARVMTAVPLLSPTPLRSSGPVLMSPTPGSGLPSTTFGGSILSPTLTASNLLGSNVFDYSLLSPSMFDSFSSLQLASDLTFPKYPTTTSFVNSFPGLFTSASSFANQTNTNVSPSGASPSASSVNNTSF
MEX-5 binding – MEX-5 zinc finger RNA-binding disruptors – biochemical, C. elegans, fluorescence polarization, MLPCN library, primary screen | AID 1832, 2009 | activity score (negative = inhibition of binding), % at 10 µM | 300,000 compounds, 0.38% hits | MEX-5/FITC-TCR2 RNA binding; stronger effect = lower value | Zinc finger protein mex-5 (Caenorhabditis elegans), Q9XUB2;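 active = inhibition past about -25% in most replicates, and total fluorescence under double the plate's negative control median, limit read from the data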;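 note: 0% = DMSO and -100% = 5 µM competing unlabeled TCR2 RNA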
BCLXL inh – inhibitors of human Bcl-xL, primary screen, biochemical, fluorescence polarization, HTS; 320,000 compounds, 0.7% hits; Bcl-2-like protein 1 (Homo sapiens), Q07817; inhibition, % at 10.9 µM; GST-Bcl-xL / FITC-Bim BH3 peptide fluorescence polarization; AID 2129, 2009;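 active = inhibition above the mean of all tested compounds plus 3 SD, cutoff set per campaign, cut at about 30% in these data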;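 note: 0% = DMSO wells and 100% = unlabeled Bim-BH3 peptide competitor; inhibitors lower millipolarization by displacing the labeled peptide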
EBV gp42 inh – Epstein-Barr virus gp42 inhibitors, primary screen, biochemical, uHTS, fluorescence polarization; Glycoprotein 42 (Epstein-Barr virus (strain AG876)), Q1HVG2; inhibition, % (tested at 21.74 µM); 220,000 compounds, 0.42% hits; AID 1085, 2008; Fluorescence polarization binding assay, mP read-out; in the data active = inhibition above about 50%
MCL1-BIM inh – inhibitors of MCL1 binding to BIM-BH3, primary screen, biochemical, fluorescence polarization. Induced myeloid leukemia cell differentiation protein Mcl-1 (Homo sapiens), Q07820. GST-MCL1 / FITC-Bim-BH3 fluorescence polarization. inhibition, % at 10.9 µM. 320,000 compounds, 0.68% hits;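 active = inhibition above the mean inhibition of all tested compounds plus 3 SD, set per campaign, cut at about 40% in these data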;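 note: 0% = DMSO wells and 100% = unlabeled Bim-BH3 peptide control; higher means more loss of mP so more displacement of Bim peptide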
eLon inh – inhibitors of E. coli Lon protease, primary screen, biochemical, fluorescence polarization | purified E. coli Lon protease | 360,000 compounds, 0.42% hits | P0A9M0 | inhibition, % at 7.94 µM; in the data active = inhibition above about 13%, passing the limit was not always enough;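 note: 0% = enzyme with probe and DMSO and 100% = no enzyme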
Active calls of the source: *. This is a sample that favours compounds with a hit; in the whole collection about 1.4% have one here.

Results for Oc1ccc2c3c1O[C@H]1c4[nH]c5ccccc5c4C[C@@]4(O)[C@@H](C2)N(CC2CC2)CC[C@]314 ?
GLD-1 RNA inh: 3; BCLXL inh: 2; MCL1-BIM inh: 3; eLon inh: -3

Results for CCOc1ccc(NC(=O)c2c(O)[nH]c(=O)[nH]c2=O)cc1 ?
GLD-1 RNA inh: 12; MEX-5 binding: -2; BCLXL inh: 5; MCL1-BIM inh: 3; eLon inh: 0

How did c1ccc(-c2ccc(CN3Cc4ccccc4-n4nncc4C3)cc2)cc1 do in these assays?
eLon inh: -2

Results for CN1C(=O)C(=Cc2cn(CC(=O)N3CCCCC3)c3ccccc23)C(=O)N(C)C1=O ?
GLD-1 RNA inh: -3; MEX-5 binding: -36*; BCLXL inh: 0; MCL1-BIM inh: -5; eLon inh: -12

What do the screens show for `Oc1ccc2c3c1O[C@H]1c4[nH]c5ccccc5c4C[C@@]4(O)C(C2)N(CC2CC2)CC[C@]314`?
GLD-1 RNA inh: 1; MEX-5 binding: -7; BCLXL inh: 19; EBV gp42 inh: -8; MCL1-BIM inh: 66*

How did CCOC(=O)c1ccc(NC(=O)c2c(O)[nH]c(=O)[nH]c2=O)cc1 do in these assays?
GLD-1 RNA inh: 5; MEX-5 binding: -4; BCLXL inh: -4; EBV gp42 inh: 77*; MCL1-BIM inh: 3; eLon inh: -7

How did O=C1/C(=C/c2cc3c(cc2Cl)OCO3)N2CCC1CC2 do in these assays?
GLD-1 RNA inh: 54*; MEX-5 binding: -1; BCLXL inh: 4; EBV gp42 inh: -16; MCL1-BIM inh: 6

Results for C=CCN1C(=O)/C(=C/c2cc(C)n(-c3cccnc3)c2C)C(=O)NC1=S ?
GLD-1 RNA inh: 1; MEX-5 binding: -11; BCLXL inh: 6; EBV gp42 inh: -4; MCL1-BIM inh: 3; eLon inh: -19

How did CC(C)(O)/C=C/C(=O)C(C)(O)C1C(O)CC2(C)C3CC=C4C(C=C(O)C(=O)C4(C)C)C3(C)C(=O)CC12C (stereo not given) do in these assays?
eLon inh: -5

How did CC[C@@H](CO)C1CC2NC3CC4(c5ccccc5N(C)[C@@H]24)C(O)C31 (stereo not given in full) do in these assays?
GLD-1 RNA inh: 6; MEX-5 binding: 0; BCLXL inh: 5; MCL1-BIM inh: -1; eLon inh: 9

What do the screens show for `O=C1CCC2(O)C3Cc4ccc(O)c5c4C2(CCN3Cc2ccoc2)C1O5` (stereo not given)?
eLon inh: -10

How did CN(Cc1cccc(-c2ccncc2)c1)C(=O)Oc1ccccc1Cc1ccccc1 do in these assays?
eLon inh: -6

How did CCOc1ccccc1-n1c(O)c(C=NCCCN(CC)CC)c(=O)[nH]c1=O do in these assays?
GLD-1 RNA inh: 4; MEX-5 binding: 1; BCLXL inh: 3; EBV gp42 inh: -21; MCL1-BIM inh: -3; eLon inh: -6

What do the screens show for `Cc1cc(C=C2C(=O)NC(=O)NC2=O)c(C)n1-c1cccnc1`?
GLD-1 RNA inh: -1; MEX-5 binding: -71*; BCLXL inh: -3; EBV gp42 inh: 0; MCL1-BIM inh: -3; eLon inh: -9

What do the screens show for `CCOC(=O)c1c(NS(=O)(=O)c2ccccc2)n(CCCOC)c2nc3ccccc3nc12`?
GLD-1 RNA inh: 9; MEX-5 binding: -26*; BCLXL inh: 6; EBV gp42 inh: 15; MCL1-BIM inh: 4; eLon inh: -7

How did COc1ccc(P2(=O)Nc3ccccc3N2)cc1 do in these assays?
GLD-1 RNA inh: 15; MEX-5 binding: -36*; BCLXL inh: 62*; EBV gp42 inh: 24; MCL1-BIM inh: 52*; eLon inh: -37
